From publication PMC4552634, “A New Set of Chemical Starting Points with Plasmodium falciparum Transmission-Blocking Potential for Antimalarial Drug Discovery” (PLoS ONE, 2015) come the findings set out here.

In all, about 13,000 compounds went through this assay and about 3,200 (25%) showed an effect of 50% or more. Some of the results follow.

This assay has as its system P. falciparum stage V gametocytes. Also on record: BacTiter-Glo ATP luminescence viability of purified stage V gametocytes in 384-well plates, per cent inhibition versus DMSO. To be noted: 48 h, 5 µM; inhibitor.
On to `COc1cccc(CC(=O)NC2CCN(c3ccnc4cc(Cl)ccc34)C2)c1` (stereo not drawn) [TCMDC-133664], for which the “% Inhibition” value is on record as 6.238%.
Next, `Cc1ccc(C(C)C)c(Oc2cnc(NC(CO)c3ccccc3)nc2N)c1` (stereo not drawn) [TCMDC-135558]: 13.9%.
The figure for `c1cc(COc2ccc(C3=NCCN3)cc2)nc(COc2ccc(C3=NCCN3)cc2)c1` [TCMDC-137805] is -1.887%; for `NC(=O)C1CCN(Cc2cccc(-c3ccc(-c4nc5ccc(C(F)(F)F)cc5[nH]4)cc3)c2)CC1` [TCMDC-132691] it is -22.66%; for `COc1cc(C2CCCCC2)c(OC)cc1CC1c2cc(O)c(Cl)cc2CCN1C` (stereo not drawn) [TCMDC-137539] it is -5.034%.
The figure for `CCc1cc(NC(=O)Nc2ccnc3ccccc23)ccc1OC` [TCMDC-139354] is 1.366%.
Take `N#Cc1cccc(NC(=O)Nc2ccc(CC(=O)N3CCc4cc(Cl)c(N5CCN(C/C=C/c6ccccc6)CC5)cc43)cc2)c1` [TCMDC-139476]: the “% Inhibition” value is reported as 12.28%.
The figure for `CS(=O)(=O)Nc1ccc2[nH]cc(C3CCN(CC4CCC(NC(=O)/C=C/c5ccc(Cl)c(Cl)c5)CC4)CC3)c2c1` (stereo not drawn) [TCMDC-139641] is -16.95%; for `O=C(NCCc1ccc(Cl)c(Cl)c1)[C@@H]1CCCN1C(=O)c1ccc(O)c(-c2ccc(Cl)c(Cl)c2)c1` [TCMDC-140871] it is 35.67%.
The figure for `Cc1cc(Nc2cccc(C(F)(F)F)c2)nc2ccc(NC(=O)c3ccc(=O)[nH]c3)cc12` [TCMDC-125286] is -51.61%; for `COc1cc(Nc2nccc(N3CCC(NC(=O)Nc4ccc5c(c4)OCO5)C3)n2)cc(OC)c1OC` (stereo not drawn) [TCMDC-133629] it is -90.76%; for `Cc1ccc(O)cc1Nc1ccnc2cc(-c3ccc(CN4CCCCC4)o3)ccc12` [TCMDC-138384] it is 25.1%.
Next, `COc1ccc2nccc([C@@H](O)CN3CCC(NCCOc4cc(F)cc(F)c4)CC3)c2c1` [TCMDC-140510]: 10.94%; `CC(C)CCNC(=O)[C@@H]1[C@H]2C(=O)N(C3CCCCC3)C(=O)[C@H]2[C@H]2C=C[C@@H]3C(c4ccc(C(C)(C)C)cc4)=NO[C@@H]3N21` [TCMDC-139763]: -31.5%; `O=C(Nc1ccc(OCc2ccccc2)cc1)c1nc2ccccc2nc1Cl` [TCMDC-124732]: 4.904%.
Take `COc1cccc(CNCC(C)(C)c2nc(-c3ccc(Cl)c(O)c3)c(-c3ccncc3)[nH]2)c1` [TCMDC-140687]: the “% Inhibition” value came to -54.89%.
Next, `COc1ccc(CN2CCC(N3CCc4cc(NC(=O)c5cc(C)on5)ccc43)C2)cc1Cl` (stereo not drawn) [TCMDC-135080]: -33.25%.
Next, `CCn1cnc2c(N3CCCC3=O)cc(C(=O)N[C@@H](Cc3ccccc3)[C@H](O)CNC3CCCCC3)cc21` [TCMDC-135231]: -30.5%.
The figure for `Cc1nc2ccc3ccc(CNc4ccc(C(=O)N[C@@H](CCC(=O)O)C(=O)O)cc4)cc3c2c(=O)[nH]1` [TCMDC-137629] is 7.462%; for `NCc1ccc(CNCc2cccc(-c3cccc(-c4nc5ccc(F)cc5[nH]4)c3)c2)cc1` [TCMDC-132816] it is 98.03%.
Turning to `O=C(Nc1ccsc1)Nc1cccc(-c2cccc(-c3nc4ccc(C(F)(F)F)cc4[nH]3)c2)c1` [TCMDC-133214], the “% Inhibition” value was -52.37%.
The figure for `Cc1ccc(O)c(C(=O)c2cc(C(=O)Nc3ccccc3C)c(=O)n(-c3ccccc3C)c2)c1` [TCMDC-123627] is 58.98%.
The figure for `Cc1ccc(F)c(NC(=O)c2c(-c3c(F)cccc3Cl)noc2C)c1` [TCMDC-125643] is -20.89%; for `O=C(Nc1ccc(-c2nc3ccccc3[nH]2)cc1)c1ccc(S(=O)(=O)N2CCCCC2)cc1` [TCMDC-125834] it is -22.63%; for `COC(=O)c1ccc(CCC(C)NCC(O)c2cccc(C(F)(F)F)c2)cc1` (stereo not drawn) [TCMDC-131440] it is 17.3%.
As for `Cc1cccc2[nH]c(-c3cccc(-c4cccc(CN5CCCC5CN)c4)c3)nc12` (stereo not drawn) [TCMDC-132989], the “% Inhibition” value turned out to be 49.36%.
With `CCN(c1ccccc1)S(=O)(=O)c1ccc(OC)c(NC(=O)c2cccc(C(F)(F)F)c2)c1` [TCMDC-125343], the “% Inhibition” value is given as 14.96%.
Next, `COc1ccc(F)cc1-c1ccccc1CNC(=O)c1cnn(-c2ccc([N+](=O)[O-])cc2)c1C(F)(F)F` [TCMDC-136460]: -26.92%.
The figure for `Cc1ccc(OCCCON2C(N)=NC(N)=NC2(C)C)cc1C` [TCMDC-131650] is 7.659%; for `COc1cc2c(cc1OC)CC(NCCCCCCNCCc1ccc(Cl)cc1)CC2` (stereo not drawn) [TCMDC-132038] it is 103.4%.
The figure for `COc1ccc2nccc(NC(=O)C3(O)CCC(NCc4ncc5c(c4Cl)OCCO5)CC3)c2n1` (stereo not drawn) [TCMDC-141562] is 2.096%.
As to `COc1ccc(CC2(c3ccc(F)cc3)N=C(N)N(CCCc3ccc4c(c3)OCO4)C2=O)cc1` (stereo not drawn) [TCMDC-136540], the “% Inhibition” value is listed as -15.69%.
The figure for `CC(=NN=C(N)N)c1ccc2ccc3ccccc3c2c1` [TCMDC-137667] is 76.83%.
The figure for `O=C(Nc1ccc(Cl)cc1)c1ccc(S(=O)(=O)NCC2CCN(CC3CCCCC3)CC2)cc1` [TCMDC-132808] is 84.19%; for `O=C(/C=C/c1ccc(Cl)c(Cl)c1)NCCCCCN1CCC(NS(=O)(=O)c2cc(Cl)cc(Cl)c2)CC1` [TCMDC-135905] it is 1.117%.
The figure for `Cc1noc(C)c1-c1ccc2c(Nc3cccc4c3-c3ccccc3C4=O)c(C(=O)NCc3ccccc3I)cnc2c1` [TCMDC-136308] is 93.19%.
On to `O=C(C=Cc1ccc(C(=O)Nc2ccc(C3=NCCN3)cc2)cc1)Nc1ccc(C2=NCCN2)cc1` [TCMDC-137212], for which the “% Inhibition” value is 61.27%.
The figure for `O=C(CC1NC(=O)c2ccccc21)Nc1ccc(-c2cccc(-c3nc4ccc(C(F)(F)F)cc4[nH]3)c2)cc1` (stereo not drawn) [TCMDC-137092] is -11.47%; for `N=C1NC(=N)N(OCCCCCCON2C(=N)NC(=N)NC2C=Cc2ccccc2)C(C=Cc2ccccc2)N1` (stereo not drawn) [TCMDC-131602] it is -13.97%.
Next, `Cc1cc(N2CCCC2)nc(Nc2ccc(NC(=O)C(C)Oc3ccccc3)cc2)n1` (stereo not drawn) [TCMDC-124968]: 18.82%; `O=C(NCc1ccco1)c1ccc(S(=O)(=O)c2ccc(Cl)cc2)cc1` [TCMDC-124393]: 65.45%; `Cc1c(C2CCN(CCCCNC(=O)c3ccc(-c4ccc(C#N)cc4)cc3)CC2)c2ccccc2n1CCO` [TCMDC-138815]: -16.09%.
Take `Cc1ccc2nc(C)cc(N/N=C/c3ccccc3[N+](=O)[O-])c2c1` [TCMDC-123975]: the “% Inhibition” value is recorded as -3.364%.
Consider `CC(=O)Nc1ccc(S(=O)(=O)Nc2c(C)cc(Cc3cnc(N)nc3N)cc2C)cc1` [TCMDC-137632], for which the “% Inhibition” value is on record as -8.406%.
On to `CCCCN(CCCC)CCCN(CCCN(CCCC)CCCC)c1cc(C)nc(Nc2ccc3cc(Br)ccc3c2)n1` [TCMDC-138005], for which the “% Inhibition” value came to 117%.
